Assay results reported in PubChem BioAssay AID771 (SRMLSC, 2007).
About 55 (2%) of roughly 3,300 compounds were called active. This is one part of a sample in which actives are shown more often than they occur.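 Rule for the calls: active = growth inhibition above 90%, meaning viable cell count by imaging cut by more than 90% versus vehicle controls; inactive = growth inhibition below 90%.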

Test: HT29 colon tumor cell growth inhibition, primary screen, imaging, high content imaging, 48 h, CellTiter-Glo (AID 771);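 for condensed nuclei: condensed means Hoechst nuclear area under control median minus 1.5 SD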
Conditions: HCS imaging cell count, at 10 µM, stronger effect = higher value; for condensed nuclei: measured here: percent cells with condensed nuclei
[1] = measured here: ATP CellTiter-Glo viability inhibition

Row | Structure (SMILES) | growth inhibition | growth inhibition [1] | condensed nuclei
1 | O=C(O)CC(C(=O)N(c1ccccc1)c1ccccc1)N1CCOCC1 (stereo unspecified) | -4.04% (inactive) | -10.5% | 1.81%
2 | CCN(CC)c1ccc2cc(C(=O)Nc3ccccn3)c(=O)oc2c1 | -58.4% (inactive) | -2.93% | 2.18%
3 | CN(C)CC(O)COc1cccc(OCC(O)CN(C)C)c1 (stereo unspecified) | 26.5% (inactive) | -7% | 1.99%
4 | CC(C)(C)C1CCC2(CC1)C(C#N)=C(SCC(=O)Nc1ccccc1)NC(=O)C2C#N (stereo unspecified) | 91.4% (active) | 71.8% | 2.13%
5 | CCCOc1ccc(/C(O)=C2/C(=O)C(=O)N(CCCN3CCOCC3)C2c2ccncc2)cc1 (stereo unspecified) | -41.6% (inactive) | -15.8% | 2.83%
6 | CCN(CC)CCN1C(=O)C(=O)/C(=C(/O)c2c(C)[nH]c(C(=O)OC)c2C)C1c1ccccc1 (stereo unspecified) | 29.2% (inactive) | 26.4% | 11%
7 | C=CCNc1nc(NCc2ccccc2)c(C#N)c2c1CN(C)CC2 | 95.6% (active) | 82.7% | 12.5%
8 | COc1cccc(C2/C(=C(/O)c3cnn(-c4ccccc4)c3C)C(=O)C(=O)N2CCN(C)C)c1 (stereo unspecified) | 51.1% (inactive) | -8.25% | 1.69%
9 | CC(C)(C)c1ccc(C(O)CCCN2CCC(C(O)(c3ccccc3)c3ccccc3)CC2)cc1 (stereo unspecified) | 98.2% (active) |  | 36.3%
10 | COCCNC(=O)c1c(N)n(CCC2=CCCCC2)c2nc3ccccc3nc12 | 39.4% (inactive) | 20.4% | 2.68%
11 | CCSC1=C(C#N)C(c2cccs2)C(C(=O)OC)=C(C)N1 (stereo unspecified) | -14.9% (inactive) | -4.48% | 2.41%
12 | N#Cc1c(NCCN)nc(NCc2ccccc2)c2c1CCN(Cc1ccccc1)C2 | 93.1% (active) | 87.7% | 30.8%
13 | CCOC(=O)c1sc2c(c1C)c(=O)c(C(=O)OCC)cn2CC | -35.2% (inactive) | -21.7% | 0.84%
14 | CN1CCN(Cc2c(O)c(Cl)cc3c(-c4ccccc4)cc(=O)oc23)CC1 | 8.72% (inactive) | -6.84% | 1.6%
15 | CCOC(=O)c1[nH]c2ccc(OC)cc2c1NC(=O)CCN1CCc2ccccc2C1 | 24.3% (inactive) | 4.08% | 9.73%
16 | Cc1c(O)c(CN2CCCC(C)C2)cc2c3c(c(=O)oc12)CCC3 (stereo unspecified) | -14.5% (inactive) | -14.7% | 1.69%
17 | COC(=O)c1cc(Br)c(=O)n(Cc2ccco2)c1 | 48.5% (inactive) | -15.8% | 2.45%
18 | CCCSc1ccc2nc(NC(=O)OC)[nH]c2c1 | 90.4% (active) |  | 33.3%
19 | COc1cccc(NC(=O)CSC2=C(C#N)C(c3ccco3)C3=C(CCCC3=O)N2)c1 (stereo unspecified) | 61% (inactive) | 34.8% | 1.16%
20 | CCCCCCc1cc2cc(-c3nnc(-c4ccccc4O)o3)c(=O)oc2cc1O | 4.58% (inactive) | 3.73% | 3.18%
21 | Cc1[nH]c2ccc(F)cc2c(=O)c1SC(F)(F)C(F)C(F)(F)F (stereo unspecified) | 31.7% (inactive) | -13.7% | 3.08%
22 | CCOc1ccc(-c2nnc3sc(COc4ccccc4)nn23)cc1 | 41.5% (inactive) | -17% | 2.51%
23 | COC(=O)c1[nH]c2cc(OC)ccc2c1NC(=O)CN1CCC(C(N)=O)CC1 | 49.4% (inactive) | -5.92% | 2.82%

Row | Structure (SMILES) | growth inhibition | growth inhibition [1] | condensed nuclei
24 | COC(=O)C1CCN(c2nc3ccccc3nc2C(C#N)C(=O)NCCc2ccccc2)CC1 (stereo unspecified) | 30% (inactive) | 5.48% | 3.61%
25 | O=c1c(C=NCCCn2ccnc2)c(-c2ccccc2)[nH]n1-c1nc2ccccc2s1 | 1.39% (inactive) | 1.73% | 3.29%
26 | CCOC(=O)Oc1ccc2c(c1)C(C)=CC(C)(C)N2C(=O)OCC | 44.5% (inactive) | 33.4% | 1.63%
27 | O=C(O)c1ccc(COCC(F)(F)C(F)F)o1 | -17.7% (inactive) | -10.2% | 3.29%
28 | C#CCSC1=C(C#N)C(c2cccs2)C(C(=O)OCC)=C(C)N1 (stereo unspecified) | -11.7% (inactive) | -5.67% | 1.95%
29 | O=c1/c(=C/c2ccccn2)sc2n1CN(c1ccccc1)CN=2 | 1.6% (inactive) | 3.13% | 16.2%
30 | COC(=O)c1cc(Br)c(=O)n(CCc2ccc(F)cc2)c1 | 43.4% (inactive) | 17.2% | 1.12%
31 | CC1(C)Cc2c(C#N)c(SCC(=O)c3ccccc3)nc(N3CCOCC3)c2CS1 | 83.5% (inactive) | 76.7% | 17.6%
32 | Cc1ccc(C(=O)CSC2=C(C#N)C(c3ccco3)C3=C(CCCC3=O)N2)cc1 (stereo unspecified) | 86% (inactive) | 77.7% | 6.33%
33 | O=C1CCC(=O)N1CN(Cc1ccco1)CN1C(=O)CCC1=O | -33.3% (inactive) | -19.2% | 2.24%
34 | CCn1cc(C(=O)NCc2ccccn2)c(=O)c2cc(F)c(N3CCN(C)CC3)cc21 | 15.6% (inactive) | -1.75% | 2.93%
35 | COC(=O)c1ccc(Nc2cc(C)nc(-c3ccccc3O)n2)cc1 | 12.1% (inactive) | 23% | 10.7%
36 | COC(=O)c1[nH]c2cc(OC)ccc2c1NC(=O)CN1CCN(c2cccc(C)c2)C(C)C1 (stereo unspecified) | 92.4% (active) | 75.4% | 8.77%
37 | COc1cc2nc(-c3ccccc3)nc(N3CCCC3)c2cc1OC | 27.7% (inactive) | 3.73% | 2.25%
38 | CCOC(=O)NC(Nc1sc2c(c1C(=O)OC)CCN(C)C2)(C(F)(F)F)C(F)(F)F | -25.9% (inactive) | 15.4% | 2.15%
39 | CCn1nnc(C(=O)O)c1C(=O)O | -4.1% (inactive) | -5.53% | 2.3%
40 | Cc1ccc2[nH]c3c(N4CCCCCC4)ncnc3c2c1 | 96.6% (active) | 93% | 38.1%
41 | O=C(O)c1ccc(C2CCCCC2)cn1 | -17.2% (inactive) | -12.9% | 0.69%
42 | COc1ccc2[nH]c3c(N4CCN(Cc5ccc6c(c5)OCO6)CC4)ncnc3c2c1 | 40.6% (inactive) | 20.9% | 3.53%
43 | Clc1ccc(-n2ncc3c(NCc4ccccn4)ncnc32)cc1 | 38.1% (inactive) | 0.14% | 3.3%
44 | CC1CN(C2CCN(C(=O)COc3ccccc3)CC2)CC(C)O1 (stereo unspecified) | -1.5% (inactive) | -3.33% | 2.3%
45 | CC/C(C)=C1\SC(N2CCN(C(C)=O)CC2)=NC1=O | -12% (inactive) | -28.4% | 2.39%
46 | COCc1cc(=O)[nH]c(Nc2nc3ccc(C)cc3o2)n1 | 93% (active) | 69.7% | 0%
